Assay results as given in PubChem BioAssay (EPA / NIEHS).
Results filed as inconclusive are left out. Active and inactive are the calls of the source. The calls were made as follows, unless noted: active = hit-call score of the fitted dose curve at least 0.9, where 1 is the maximum; inactive = score below 0.9.

Tests used:
[1] = CCTE_Mundy_HCI_Cortical_Synap_Neur_Matur_BPCount: CCTE's Synaptogenesis and Neurite Maturation Assay in rat cortical cells for Branch Point Count, Mundy Lab (AID 2284211)
Method in brief: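 Branch point number is quantified by automated imaging of fluorescently labelled neurites and synapses in rat primary cortical neurons exposed from DIV 7 to DIV 12. Activity is analysed relative to DMSO negative control.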

[2] = CCTE_Mundy_HCI_Cortical_NOG_NeuriteCount: CCTE's Neurite Outgrowth Assay in rat cortical cells for Neurite Count, Mundy Lab (AID 2284212);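 also: cells fixed about two days after chemical exposure began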
Method in brief: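 Neurite number per cell from high-content imaging of betaIII-tubulin immunostaining, with Hoechst nuclear counterstain.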

[3] = CCTE_Mundy_HCI_Cortical_Synap_Neur_Matur_NeuriteCount: CCTE's Synaptogenesis and Neurite Maturation Assay in rat cortical cells for Neurite Count, Mundy Lab (AID 2284222)
Method in brief: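 Rat cortical neurons, 96-well; AraC DIV 5; chemical + media change DIV 7; end DIV 12. Fix PFA/Hoechst, anti-MAP2 + anti-synaptophysin IF. HCI neurite count vs DMSO baseline.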

[4] = CCTE_Mundy_HCI_hNP1_Pro_ResponderAvgInten: CCTE's Proliferation Assay in human neuroprogenitor cells, Mundy Lab (AID 2284224; active = hit-call score of the fitted dose curve at least 0.9, where 1 is the maximum)
Method in brief: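 Proliferation was scored as BrdU labelling intensity in human neural progenitors derived from WA09 embryonic cells, measured 26.25 hours after chemical dosing. Activity was fitted relative to DMSO.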

[5] = CCTE_Mundy_HCI_Cortical_NOG_NeuronCount: CCTE's Neurite Outgrowth Assay in rat cortical cells for Neuron Count, Mundy Lab (AID 2284236; active = hit-call score of the fitted dose curve at least 0.9, where 1 is the maximum;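 also: neurons counted by imaging betaIII-tubulin and Hoechst stained cortical cells; cells exposed to compound for about 48 hours before fixation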)
Method in brief: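 Read-out: neuron number by high-content imaging of betaIII-tubulin (Alexa Fluor-488) and Hoechst-labelled rat primary cortical cells.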

[6] = CCTE_Mundy_HCI_Cortical_NOG_BPCount: CCTE's Neurite Outgrowth Assay in rat cortical cells for Branch Point Count, Mundy Lab (AID 2284237);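 as to AC50: branch points counted about two days after chemical exposure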
Method in brief: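 Measured 50.33 h after dosing, this morphology endpoint uses rat primary cortical cultures labelled for betaIII-tubulin. Branch points are quantified by high-content imaging, with DMSO as negative control and baseline.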

[7] = CCTE_Mundy_HCI_hNP1_Casp3_7: CCTE's Caspase-Glo 3/7 Assay in human neuroprogenitor cells for Apoptosis, Mundy Lab (AID 2284240)
Method in brief: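 Apoptosis is scored by activated caspase-3/7 luminescence in WA09-derived neural progenitor cells, measured 26.5 h after chemical dosing. Values represent gain of signal relative to DMSO vehicle.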

[8] = CCTE_Mundy_HCI_hNP1_CellTiter: CCTE's Cell Titer-Glo 2 Assay in human neuroprogenitor cells for Viability, Mundy Lab (AID 2284241; active = hit-call score of the fitted dose curve at least 0.9, where 1 is the maximum;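 as to AC50: a hit is a drop in ATP luminescence versus DMSO meaning reduced viability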)
Method in brief: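 Human neural progenitor cells (hNP1, WA09-derived) were plated on poly-L-ornithine/laminin and grown 40 to 44 hours at 37 °C, 5% CO2 before chemical addition. Twenty-four hours later, ATP was measured by CellTiter-Glo luminescence; loss of signal versus DMSO indicates reduced viability.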

[9] = IUF_NPC5_oligodendrocyte_differentiation_120hr: Leibniz Research Institute for Environmental Medicine (IUF) 120-hour Oligodendrocyte Differentiation Assay (NPC5) (AID 2284304; active = hit-call score of the fitted dose curve at least 0.9, where 1 is the maximum;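 also: primary human fetal neural progenitor spheres plated to migrate and differentiate; share of O4-positive cells among Hoechst nuclei found by CNN image analysis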)
Method in brief: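 Human fetal neural progenitor spheres (0.3 mm) plated on poly-D-lysine/laminin in N2 differentiation medium and exposed for 120 h at 7 concentrations, with half-medium renewal at day 3. O4-positive cells identified by CNN, expressed as percent of Hoechst nuclei.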

[10] = IUF_NPC4_neurite_area_120hr: Leibniz Research Institute for Environmental Medicine (IUF) 120-hour Neuronal Morphology Assay for Neurite Area (NPC4) (AID 2284305; active = hit-call score of the fitted dose curve at least 0.9, where 1 is the maximum)
Method in brief: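 Neurite area is read out as the mean pixel area, excluding nuclei, of skeletonized TUBB3-positive neurons imaged after 120 h. Primary human neural progenitor spheres differentiated on poly-D-lysine/laminin with compound present from day 0. Activity was referenced to DMSO controls.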

[11] = CCTE_Mundy_HCI_iCellGluta_NOG_NeuriteLength: CCTE's Neurite Outgrowth Assay in iCellGluta cells for Neurite Length, Mundy Lab (AID 2284318; active = hit-call score of the fitted dose curve at least 0.9, where 1 is the maximum)
Method in brief: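 Automated high-content imaging of betaIII-tubulin (Alexa Fluor-488) and Hoechst-stained cells gave neurite length, normalized to the DMSO baseline.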

[12] = IUF_NPC1_cytotoxicity_72hr: Cytotoxicity Assessment at 72 hours in the Leibniz Research Institute for Environmental Medicine (IUF) Neural Progenitor Cell Proliferation Assay (NPC1) (AID 2284332; active = hit-call score of the fitted dose curve at least 0.9, where 1 is the maximum;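 also: rising LDH signal means more cytotoxicity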)
Method in brief: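 Single human fetal cortex neural progenitor spheres (GW 16-19, 0.25-0.35 mm) in EGF/FGF proliferation medium were exposed to compound for 72 h at 37C without renewal. Medium LDH release was read as resorufin fluorescence and fitted as gain-of-signal.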

[13] = CCTE_Mundy_HCI_iCellGluta_NOG_NeuriteCount: CCTE's Neurite Outgrowth Assay in iCellGluta cells for Neurite Count, Mundy Lab (AID 2284342; active = hit-call score of the fitted dose curve at least 0.9, where 1 is the maximum;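 also: chemical exposure about 48 hours starting 2 hours after plating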)
[14] = UKN5_HCS_SBAD2_neurite_outgrowth: University of Konstanz (UKN) Leist Lab Neurite Outgrowth Assay in human iPSC-derived immature Dorsal Root Ganglia Neurons (UKN5) (AID 2284070); details: actives raise or lower the signal
Method in brief: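 Human iPSC-derived immature DRG neurons (SBAD2) on Matrigel with CHIR99021 (1.5 uM), SU5402 (5 uM), DAPT (5 uM); compounds added 1 h post-seeding for 24 h. Calcein-AM neurite area imaged; bidirectional fit vs DMSO.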

[15] = UKN4_HCS_LUHMES_neurite_outgrowth: University of Konstanz (UKN) Leist Lab Neurite Outgrowth Assay in human LUHMES cells (UKN4) (AID 2284206); details: actives raise or lower the signal
Method in brief: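 LUHMES neuronal precursors differentiated 2 days, replated without cAMP/GDNF, then exposed to chemicals for 24 h. Neurite area imaged by high-content microscopy after calcein-AM staining; Hoechst H-33342 marks viability. Bidirectional fit versus DMSO.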

[16] = UKN4_HCS_LUHMES_cell_viability: Viability Assessment in the University of Konstanz (UKN) Leist Lab Neurite Outgrowth Assay in human LUHMES cells (UKN4) (AID 2284232)
Method in brief: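 LUHMES cells differentiated 2 days, replated without cAMP/GDNF, then exposed to compounds for 24 h from attachment. Viability read by high-content fluorescence imaging after 30 min live-staining with H-33342 and calcein-AM; bidirectional fit relative to DMSO baseline.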

[17] = Tanguay_ZF_120hpf_MUSC: Oregon State University Tanguay Lab 120 Hour Post-fertilization zebrafish Assay for Muscle Malformation (AID 2284401)
Method in brief: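 Dechorionated Tropical 5D wild-type zebrafish embryos exposed statically from 6 to 120 hpf at 28C, one per well, in 0.64% DMSO. Muscle malformation scored present/absent by brightfield microscopy at 120 hpf, fitted against DMSO.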

Measured: AC50

CCOP(=O)(Oc1cnc(C(C)(C)C)nc1)OC(C)C (stereo not drawn)
active: [11] 28.8 µM
not listed: [14] | [15] | [16] | [17]
inactive: all other assays above

CC1(C)C(C=C(Cl)Cl)[C@H]1C(=O)O[C@H](C#N)c1cccc(Oc2ccccc2)c1 (stereo partly drawn)
inactive: [14] | [15] | [16] | [10] | [12]
active: [9] 1 µM

O=C(O)C(F)(F)C(F)(F)C(F)(F)C(F)(F)C(F)(F)C(F)(F)C(F)(F)C(F)(F)C(F)(F)C(F)F
inactive: [17]

C[N+](C)(C)CCCNS(=O)(=O)C(F)(F)C(F)(F)C(F)(F)C(F)(F)C(F)(F)C(F)(F)C(F)(F)C(F)(F)F
inactive: [17]

[CH3][Sn]([CH3])[CH3]
inactive: [5]
active: [7] 5 µM

C[C@@]1(CO)[C@H](O)CC[C@@]2(C)[C@H]1CC[C@H]1C[C@@H]3C[C@@]12CC[C@]3(O)CO
inactive: [4]

O=C(F)C1(F)C(F)(F)C(F)(F)C(F)(F)C(F)(F)C1(F)F
inactive: [17]

O=C1N[C@@H]2C(=C[C@H](O)[C@@H](O)[C@H]2O)c2cc3c(c(O)c21)OCO3
inactive: [12]
active: [14] 0.0327 µM | [15] 0.0456 µM | [16] 0.256 µM | [9] 0.0121 µM | [10] 0.00933 µM

CC(C)(C)C(=O)CC(=O)C(F)(F)C(F)(F)C(F)(F)F
inactive: [17]

C=C(C)C(=O)OCC(F)(F)C(F)(F)C(F)(F)F
inactive: [17]

OCC(F)(F)C(F)(F)C(F)(F)C(F)(F)C(F)(F)C(F)(F)C(F)(F)C(F)(F)CO
inactive: [17]

C[n+]1ccc(-c2ccccc2)cc1
inactive: [14] | [16] | [9] | [10]
active: [15] 2.69 µM

Clc1cc(Cl)c(-c2cc(Cl)c(Cl)c(Cl)c2Cl)cc1Cl
inactive: [14]
active: [15] 14.2 µM | [16] 19.1 µM

CC1(C)[C@H](C=C(Cl)Cl)[C@H]1C(=O)OCc1c(F)c(F)cc(F)c1F
active: [1] 9.4 µM | [2] 80.1 µM | [3] 11.9 µM | [4] 22 µM | [5] 50 µM | [6] 81.1 µM | [7] 26.7 µM | [8] 23.2 µM | [11] 18.1 µM | [13] 19.9 µM
inactive: [12]

COP(=O)(OC)SCN1C(=O)c2ccccc2C1=O
active: [11] 50.5 µM
not listed: [8] | [14] | [15] | [16] | [17]
inactive: all other assays above

C=CCN1CC[C@]23c4c5ccc(O)c4O[C@H]2C(=O)CC[C@@]3(O)[C@H]1C5
inactive: [1] | [2] | [3] | [5] | [6] | [7] | [8]

[CH3][Sn]([CH3])([CH3])[Cl]
active: [14] 3.1 µM | [15] 2.5 µM | [16] 4.02 µM

CCOP(=S)(OCC)SCS(=O)C(C)(C)C (stereo not drawn)
not listed: [5] | [14] | [15] | [16] | [17]
inactive: all other assays above

O=C(O)C(F)(F)C(F)(F)C(F)(F)C(F)(F)C(=O)O
inactive: [17]

CN1CC=C(c2ccccc2)CC1
inactive: [14] | [15] | [16]

CC(=O)[O-].[Tl+]
inactive: [4] | [7] | [12]
active: [1] 9.92 µM | [2] 59.5 µM | [3] 25.3 µM | [5] 50 µM | [6] 50 µM | [10] 30.9 µM | [11] 2.79 µM | [13] 2.26 µM

O=C(O)C(F)(F)C(F)(F)C(F)(F)C(=O)O
inactive: [17]

CC(C)CC(C)c1sccc1NC(=O)c1cn(C)nc1C(F)(F)F (stereo not drawn)
active: [15] 73.1 µM | [9] 5.68 µM
inactive: [14] | [16] | [10] | [12]

Cn1nc(C(F)(F)F)c(CS(=O)(=O)C2=NOC(C)(C)C2)c1OC(F)F
active: [1] 15.1 µM | [2] 84.9 µM | [6] 77.1 µM | [10] 50.1 µM | [11] 50 µM
not listed: [14] | [15] | [16] | [17]
inactive: all other assays above

OCCCC(F)(F)C(F)(F)C(F)(F)C(F)(F)C(F)(F)C(F)(F)C(F)(F)F
inactive: [17]

CC1(C)C(C=C(Cl)Cl)C1C(=O)O[C@H](C#N)c1cccc(Oc2ccccc2)c1 (stereo partly drawn)
inactive: [5] | [8] | [10] | [11] | [12] | [13]
active: [1] 12.8 µM | [2] 80 µM | [3] 12.3 µM | [4] 23.3 µM | [6] 80 µM | [7] 29.3 µM | [9] 1.32 µM

FC(F)(F)C(F)(F)C(F)(F)C(F)(F)C(F)(F)C(F)(F)I
inactive: [17]

O=C(O)CCC(F)(F)C(F)(F)C(F)(F)F
inactive: [17]
